# “And” between values parts separate entries of the source, which are not always exact repeats. Equal values may be shown once. Results filed as inconclusive are left out. Entries that show only a call come without a potency. More than one record can exist for a structure, and the calls need not agree. The source made the active and inactive calls. Unless noted, calls follow the shape of the dose curve; as a rule, active = well fitted curve in the direction sought with a large enough effect; inconclusive = small, poorly fitted or top-dose-only effect, or another doubt; inactive = no such curve, though single readings can be large; an effect the other way counts as inactive or inconclusive.
# Legend:
# [1] = biological target: Guanine nucleotide-binding protein G(i) subunit alpha-1 (Homo sapiens) (UniProt P63096); experiment: qHTS Assay for Inhibitors of RGS12 GoLoco Motif Activity (Green Fluorophore) (AID 879);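 also: negative values mean loss of peptide binding seen as reduced polarization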
# Chain of Guanine nucleotide-binding protein G(i) subunit alpha-1 (Homo sapiens) (P63096 whole entry, looked up): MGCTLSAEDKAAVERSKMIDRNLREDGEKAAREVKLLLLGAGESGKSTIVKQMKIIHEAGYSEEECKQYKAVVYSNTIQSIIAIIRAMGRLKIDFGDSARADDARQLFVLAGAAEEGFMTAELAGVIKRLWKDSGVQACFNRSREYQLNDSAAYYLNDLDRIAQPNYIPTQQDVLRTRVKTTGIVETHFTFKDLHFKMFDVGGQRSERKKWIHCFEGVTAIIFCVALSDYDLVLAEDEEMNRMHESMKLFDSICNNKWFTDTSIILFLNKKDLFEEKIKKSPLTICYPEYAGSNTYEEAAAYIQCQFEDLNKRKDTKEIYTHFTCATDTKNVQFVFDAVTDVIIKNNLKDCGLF
# Outline: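 A drop in FITC polarization marked displacement of the FITC-tagged RGS12 GoLoco peptide (10 nM) from Gαi1 (50 nM). Compounds were incubated 10 min at room temperature in Tris pH 7.5 buffer containing 150 mM NaCl, 0.1 mM GDP and 0.05% NP40; unlabeled peptide titration served as control.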
# [2] = biological target: Cytochrome P450 3A4 (Homo sapiens) (UniProt P08684); experiment: qHTS Assay for Inhibitors and Substrates of Cytochrome P450 3A4 (AID 884); also: series mostly up to about 57 µM; nearly all actives have a fitted effect of over 50% in size
# Chain of Cytochrome P450 3A4 (Homo sapiens) (P08684 whole entry, looked up): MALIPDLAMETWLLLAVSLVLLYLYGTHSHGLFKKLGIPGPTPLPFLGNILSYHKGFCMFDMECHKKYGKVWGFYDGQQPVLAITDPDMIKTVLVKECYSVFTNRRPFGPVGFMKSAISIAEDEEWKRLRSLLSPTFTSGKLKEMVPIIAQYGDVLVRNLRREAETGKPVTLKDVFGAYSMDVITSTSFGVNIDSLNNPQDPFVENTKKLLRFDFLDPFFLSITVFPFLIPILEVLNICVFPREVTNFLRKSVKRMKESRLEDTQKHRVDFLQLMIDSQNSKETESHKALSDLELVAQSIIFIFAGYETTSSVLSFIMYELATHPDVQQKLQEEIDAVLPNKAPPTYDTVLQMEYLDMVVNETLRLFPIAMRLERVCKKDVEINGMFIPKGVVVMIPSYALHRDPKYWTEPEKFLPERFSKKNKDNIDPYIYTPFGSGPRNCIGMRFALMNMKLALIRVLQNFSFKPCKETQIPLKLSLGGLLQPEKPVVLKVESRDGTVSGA
# Outline: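 Luminescent readout of luciferin produced by CYP3A4 (20 nM) dealkylation of Luciferin-PPXE, 25 uM (its KM). NADPH-driven reaction ran 60 min at RT after 10 min compound preincubation; data scaled to 57 uM ketoconazole as 100% inhibition.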
# [3] = Confirmation and Secondary Assay for Modulators of Hemoglobin Beta Chain Splicing at IVS2 654 locus (AID 910);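 also: HeLa cells stably carrying EGFP split by mutant beta-globin IVS2-654 intron; per-well total GFP intensity by laser scanning cytometry after 2-day treatment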;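 also: potency is read from the fitted curve at half-maximal effect; potency of activators that raise GFP signal by restoring correct splicing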
# Outline: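 Readout: per-well total peak green fluorescence (488 nm ex, 500–520 nm em) from objects 5–250 µm, reflecting correct splicing of an EGFP-654 reporter. Compounds were applied for 2 days at 37 °C to overnight-plated HeLa EGFP-654 cells; controls were DMSO and 500 nM IVS2-654 PNA.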
# [4] = qHTS Assay for Identification of Small Molecule Agonists for Thrombopoietin (TPO) Signaling Pathway (AID 917)
# Outline: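 Cell-based luciferase reporter screen. Mouse Ba/F3 line stably expressing human TPO receptor; IL-3 removed overnight before plating. Co-treatment with compound and EC50 TPO (26 pM), 24 hrs at 37 C, then luminescence.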
# [5] = Confirmation and Secondary Assay for Modulators of Hemoglobin Beta Chain Splicing at IVS2 705 locus (AID 930);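 also: GFP fluorescence per well restored by corrected splicing of the IVS2-705 intron in EGFP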; also: potency is read from the fitted curve at half-maximal effect;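 as to activation: HeLa cells stably expressing the EGFP-705 splicing reporter; series mostly up to about 46 µM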
# Outline: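 Stable HeLa line with EGFP disrupted by mutant beta-globin intron 2 (705). Overnight attachment, then 2 days of compound at 37C, 5% CO2. Signal: peak GFP intensity summed over objects 5-250 µm.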
# [6] = biological target: Pyruvate kinase (Leishmania mexicana) (UniProt Q27686); experiment: qHTS Validation Assay for Inhibitors of Leishmania Mexicana Pyruvate Kinase (AID 945)
# Chain of Pyruvate kinase (Leishmania mexicana) (Q27686 2-499 E452W): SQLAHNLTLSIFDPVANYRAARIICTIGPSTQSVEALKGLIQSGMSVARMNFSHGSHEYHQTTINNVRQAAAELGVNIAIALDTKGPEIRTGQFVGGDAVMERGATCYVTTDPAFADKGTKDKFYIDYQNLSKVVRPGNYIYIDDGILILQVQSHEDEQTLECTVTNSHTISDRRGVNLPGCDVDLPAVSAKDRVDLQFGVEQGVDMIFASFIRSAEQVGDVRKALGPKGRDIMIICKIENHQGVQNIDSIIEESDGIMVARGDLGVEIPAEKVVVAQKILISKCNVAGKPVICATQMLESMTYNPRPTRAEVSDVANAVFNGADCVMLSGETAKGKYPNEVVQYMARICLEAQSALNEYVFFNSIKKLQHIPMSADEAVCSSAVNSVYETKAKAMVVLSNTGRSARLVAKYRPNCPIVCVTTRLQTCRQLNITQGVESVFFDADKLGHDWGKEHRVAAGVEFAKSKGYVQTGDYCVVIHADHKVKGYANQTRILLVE
# Outline: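 Mutant LmPYK (E451W), 0.2 nM, plus 0.5 mM PEP and 0.1 mM ADP in 50 mM imidazole pH 7.2 containing 0.01% Tween 20 and 0.05% BSA. Incubated 1 h at room temperature; luminescence via PKLight, normalized to DMSO.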
# [7] = Cellular Toxicity (caspase-3) H-4-II-E (AID 663);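 also: cells exposed to compound for 16 hr before readout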
# Outline: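 Caspase 3/7 activation measured by luminescent aminoluciferin substrate cleavage after 16 hr compound treatment of H-4-II-E cells in complete medium. Increase normalized between DMSO (basal) and 100 uM tamoxifen (100%); Hill-equation AC50 from concentration-response.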
# [8] = Cellular Toxicity (caspase-3) Hek293 (AID 664);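 also: cells exposed to compound for 16 h at 37 °C before readout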
# Outline: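 Apoptosis readout: Caspase-Glo 3/7 signal in human HEK293 cells following 16-hour compound incubation. Responses scaled between DMSO baseline and 100 uM tamoxifen.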
# [9] = Cellular Toxicity (caspase-3) N2a (AID 665);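 also: compound exposure lasted 16 h at 37 °C before readout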
# Outline: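 Concentration-response qHTS: compound-induced caspase-3/7 luminescence in N2a cells (16 h, 37 °C), relative to DMSO and 10 uM staurosporine controls; AC50 obtained using the standard Hill equation.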
# [10] = Cellular Toxicity (caspase-3) NIH 3T3 (AID 666);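 also: caspase signal read after 16 h compound exposure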
# Outline: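 Activity: caspase-3/7 induction, NIH 3T3 cells, 16 hr treatment at 37°C, luminescent Caspase-Glo detection; AC50 via Hill equation.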
# [11] = Cellular Toxicity (caspase-3) Renal Proximal Tubule (AID 667);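 also: cells exposed to compound for 16 hours at 37 °C before detection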
# Outline: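 AC50 derived by standard Hill fit of concentration-response data, normalized between DMSO basal and 10 uM staurosporine as 100% stimulation. Cells: primary rat kidney proximal tubule, 16 h treatment at 37 °C.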
# [12] = biological target: Cytochrome P450 2C9 (Homo sapiens) (UniProt P11712); experiment: qHTS Assay for Inhibitors and Substrates of Cytochrome P450 2C9 (AID 883); also: nearly all actives have a fitted effect of over 60% in size; also: potency is read from the fitted curve at half-maximal effect
# Chain of Cytochrome P450 2C9 (Homo sapiens) (P11712 whole entry, looked up): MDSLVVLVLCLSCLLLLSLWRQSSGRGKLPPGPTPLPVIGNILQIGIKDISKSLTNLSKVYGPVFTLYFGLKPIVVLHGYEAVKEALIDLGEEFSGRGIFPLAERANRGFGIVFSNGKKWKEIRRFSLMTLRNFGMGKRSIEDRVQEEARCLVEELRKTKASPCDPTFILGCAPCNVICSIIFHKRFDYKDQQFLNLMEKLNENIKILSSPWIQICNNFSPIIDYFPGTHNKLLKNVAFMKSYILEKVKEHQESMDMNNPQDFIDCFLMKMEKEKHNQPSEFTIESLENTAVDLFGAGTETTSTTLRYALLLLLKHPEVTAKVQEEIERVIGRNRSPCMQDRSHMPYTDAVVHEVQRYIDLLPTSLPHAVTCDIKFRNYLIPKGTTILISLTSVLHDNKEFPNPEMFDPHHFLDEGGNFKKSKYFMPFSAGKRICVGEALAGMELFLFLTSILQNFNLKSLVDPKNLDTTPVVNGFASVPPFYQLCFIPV
# Outline: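 Inhibition of CYP2C9 is scored as loss of luminescence, with 57uM sulphaphenazole defining 100% inhibition. Substrate Luciferin-H is used at 100uM, equal to its KM; enzyme at 10nM in 25mM KPO4, 60 min at 37C with NADPH regeneration.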
# [13] = biological target: Cytochrome P450 2D6 (Homo sapiens) (UniProt P10635); experiment: qHTS Assay for Inhibitors and Substrates of Cytochrome P450 2D6 (AID 891); also: nearly all actives have a fitted effect of over 60% in size; also: potency is read from the fitted curve at half-maximal effect
# Chain of Cytochrome P450 2D6 (Homo sapiens) (P10635 whole entry, looked up): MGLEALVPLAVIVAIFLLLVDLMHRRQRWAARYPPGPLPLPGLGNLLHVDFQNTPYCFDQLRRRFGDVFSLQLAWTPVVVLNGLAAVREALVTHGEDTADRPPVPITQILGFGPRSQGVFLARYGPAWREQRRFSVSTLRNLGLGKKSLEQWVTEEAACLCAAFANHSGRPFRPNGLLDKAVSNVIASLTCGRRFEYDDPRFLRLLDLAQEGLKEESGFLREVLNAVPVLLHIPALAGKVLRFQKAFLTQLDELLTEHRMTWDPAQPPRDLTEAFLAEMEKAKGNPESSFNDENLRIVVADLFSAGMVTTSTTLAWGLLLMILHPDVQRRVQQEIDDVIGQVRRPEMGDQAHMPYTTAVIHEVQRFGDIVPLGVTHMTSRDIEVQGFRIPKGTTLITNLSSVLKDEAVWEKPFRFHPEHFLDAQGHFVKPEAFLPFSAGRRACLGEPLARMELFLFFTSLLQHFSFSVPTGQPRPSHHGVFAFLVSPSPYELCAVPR
# Outline: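 Luminescent read-out of luciferin formed by 5 nM human CYP2D6 demethylating 30 uM Luciferin-ME EGE (Km level) over 60 min at room temperature after NADPH regeneration addition. Data normalized to full inhibition by 1.43 uM quinidine.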
# [14] = biological target: Cytochrome P450 2C19 (Homo sapiens) (UniProt P33261); experiment: qHTS Assay for Inhibitors and Substrates of Cytochrome P450 2C19 (AID 899); also: nearly all actives have a fitted effect of over 60% in size; also: potency is read from the fitted curve at half-maximal effect
# Chain of Cytochrome P450 2C19 (Homo sapiens) (P33261 whole entry, looked up): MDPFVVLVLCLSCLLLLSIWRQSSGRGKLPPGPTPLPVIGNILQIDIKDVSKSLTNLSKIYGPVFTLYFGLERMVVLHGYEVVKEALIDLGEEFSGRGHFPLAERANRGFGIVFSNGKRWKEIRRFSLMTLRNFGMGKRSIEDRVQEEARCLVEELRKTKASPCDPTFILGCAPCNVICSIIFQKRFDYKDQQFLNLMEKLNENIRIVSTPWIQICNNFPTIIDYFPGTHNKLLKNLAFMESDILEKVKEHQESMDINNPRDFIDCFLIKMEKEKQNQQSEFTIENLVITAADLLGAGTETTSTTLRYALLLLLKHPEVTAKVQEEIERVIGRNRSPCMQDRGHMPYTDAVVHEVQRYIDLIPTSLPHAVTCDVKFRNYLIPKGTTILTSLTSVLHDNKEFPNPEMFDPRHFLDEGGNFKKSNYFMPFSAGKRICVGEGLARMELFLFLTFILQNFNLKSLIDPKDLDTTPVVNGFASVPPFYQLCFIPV
# Outline: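 5nM enzyme + 10uM Luciferin-H EGE (=KM), 50mM KPO4; cpd pin-transferred, 10 min 37C; NADPH regen, 60 min 37C; stopped w/ luciferin detection reagent, 20 min; luminescence. Normalized to 57uM ketoconazole (AC100).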
# [15] = Cell Viability - LYMP2-001 (AID 921);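 also: cells exposed to compound for 24 h at 37 °C; nearly all actives have a fitted effect of over 70% in size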; also: potency is read from the fitted curve at half-maximal effect
# Outline: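 Steps: seed 2500 lymphoblastoid cells/well; 5 hr, 37 C; add compound; 24 hr, 37 C; CellTiter-Glo reagent, 30 min room temperature; read luminescence. Concentration-response modeled by Hill equation for AC50.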
# [16] = biological target: Cytochrome P450 3A4 (Homo sapiens) (UniProt P08684); experiment: qHTS Assay for Activators of Cytochrome P450 3A4 (AID 885); also: nearly all actives have a fitted effect of over 65% in size
# Outline: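 Activators are scored by enhanced luminescence from CYP3A4 conversion of luciferin-PPXE (25uM, equal to KM) to luciferin, after 60 min at RT with an NADPH-regenerating system.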
# [17] = qHTS Assay for Identification of Small Molecule Antagonists for NFkB Signaling Pathway (AID 895; active = well fitted inhibition curve with a large enough effect in the signal ratio, with a control signal flat, not every such curve was filed as active; the % refers to the signal ratio; also: potency is read from the fitted curve at half-maximal effect)
# Outline: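 Beta-lactamase reporter read-out (460 and 530 nm emission ratio, 405 nm excitation, 2 hrs substrate loading RT) after 5 hr stimulation with 10 pM TNF alpha in compound-treated NFkB-bla ME-180 cells in low-serum medium.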
# [18] = biological target: Muscarinic acetylcholine receptor M1 (Rattus norvegicus) (UniProt P08482); experiment: qHTS Assay for Antagonists of Acetylcholine Muscarinic M1 Receptor: Kinetic Measurement of Intracellular Calcium Response (AID 943);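 also: Fluo-4 calcium signal as peak divided by basal fluorescence over 4 min; series mostly up to about 35 µM; nearly all actives have a fitted effect of over 75% in size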
# Chain of Muscarinic acetylcholine receptor M1 (Rattus norvegicus) (P08482 whole entry, looked up): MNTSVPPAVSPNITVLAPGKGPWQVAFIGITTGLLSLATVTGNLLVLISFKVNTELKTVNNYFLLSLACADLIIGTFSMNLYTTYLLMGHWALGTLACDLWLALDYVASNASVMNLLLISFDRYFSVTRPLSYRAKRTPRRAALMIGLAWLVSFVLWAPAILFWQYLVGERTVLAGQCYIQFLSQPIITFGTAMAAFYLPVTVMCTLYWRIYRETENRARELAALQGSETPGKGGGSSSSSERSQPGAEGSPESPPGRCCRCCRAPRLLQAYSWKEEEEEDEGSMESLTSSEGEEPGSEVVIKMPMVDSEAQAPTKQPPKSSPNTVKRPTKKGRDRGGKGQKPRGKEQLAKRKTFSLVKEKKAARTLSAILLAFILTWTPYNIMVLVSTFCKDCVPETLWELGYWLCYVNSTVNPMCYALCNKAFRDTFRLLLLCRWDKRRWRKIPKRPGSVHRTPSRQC
# Outline: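 Quantitative HTS in CHO-M1 (rat receptor) cells: 10 min compound exposure ahead of 100 nM carbachol, Fluo-4 fluorescence followed 4 min, value expressed as peak-to-basal ratio.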
# [19] = qHTS Assay for Identification of Small Molecule Agonists for Hypoxia Response Element Signaling Pathway (AID 914; active = well fitted activation curve with a large enough effect in the signal ratio, with a control signal flat, not every such curve was filed as active; the % refers to the signal ratio; also: potency is read from the fitted curve at half-maximal effect); settings: ME-180 (cervical carcinoma) HRE-bla reporter, beta-lactamase ratio, CoCl2, 17 h; activation: stronger effect = higher value
# Outline: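 Reporter activity (beta-lactamase, CCF4 460nm/530nm ratio) in HRE-bla ME-180 cells is recorded after 17 h compound exposure with EC50 CoCl2 at 37 degrees Celsius. AC50 values come from titration data.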
smiles,measurement,setting,value
O=c1n(CCCN2CCN(c3cccc(Cl)c3)CC2)nc2ccccn12,outcome,[1],inactive
same,Potency,[2],inactive
same,Potency,[3],inactive
same,outcome,[4],inactive
same,Potency,[5],inactive
same,outcome,[6],inactive
CC(=O)Oc1ccccc1C(=O)O,outcome,[7],inactive
same,outcome,[8],inactive
same,outcome,[9],inactive
same,outcome,[10],inactive
same,outcome,[11],inactive
same,outcome,[1],inactive
same,Potency,[12],inactive
same,Potency,[2],inactive
same,Potency,[13],inactive
same,Potency,[14],inactive
same,Potency,[3],inactive
same,outcome,[4],inactive
same,Potency,[15],inactive
same,Potency,[5],inactive
same,outcome,[6],inactive
CC(C)NCC(O)COc1ccc(COCCOC(C)C)cc1 (stereo not drawn),outcome,[1],inactive
same,Potency,[2],inactive
same,outcome,[4],inactive
same,outcome,[6],inactive
Cc1oncc1C(=O)Nc1ccc(C(F)(F)F)cc1,outcome,[1],inactive
same,outcome,[16],inactive
same,Potency,[13],inactive
same,Potency,[17],inactive
same,Potency,[14],inactive
same,Potency,[3],inactive
same,Potency,[5],inactive
same,outcome,[6],inactive
Cc1ccc(N(CC2=NCCN2)c2cccc(O)c2)cc1,outcome,[1],inactive
same,Potency,[13],3.16 µM (active) and 794 nM (active)
same,Potency,[3],inactive
same,outcome,[4],inactive
same,Potency,[5],inactive
same,outcome,[6],inactive
Cn1cnc([N+](=O)[O-])c1Sc1ncnc2nc[nH]c12,outcome,[7],inactive
same,outcome,[8],inactive
same,outcome,[9],inactive
same,outcome,[10],inactive
same,outcome,[11],inactive
same,outcome,[1],inactive
same,Potency,[17],inactive
same,Potency,[3],1.58 µM (active)
same,outcome,[4],inactive
same,Potency,[15],39.8 µM (active)
same,Potency,[5],inactive and 2.51 µM (active)
same,outcome,[6],inactive
NC(=O)c1cnccn1,outcome,[7],inactive
same,outcome,[8],inactive
same,outcome,[9],inactive
same,outcome,[10],inactive
same,outcome,[11],inactive
same,outcome,[1],inactive
same,Potency,[12],inactive
same,Potency,[2],inactive
same,Potency,[13],inactive
same,Potency,[14],inactive
same,Potency,[3],inactive
same,outcome,[4],inactive
same,Potency,[15],inactive
same,Potency,[5],inactive
same,outcome,[6],inactive
CCOC(=O)C1=C[C@@]2(CC)CCCN3CCc4c(n1c1ccccc41)[C@H]32,outcome,[1],inactive
same,Potency,[12],inactive
same,outcome,[16],inactive
same,Potency,[13],39.8 µM (active) and 6.31 µM (active)
same,Potency,[14],inactive
same,outcome,[4],inactive
same,outcome,[6],inactive
NNCCc1ccccc1,outcome,[1],inactive
same,outcome,[16],inactive
same,Potency,[13],6.31 µM (active) and 2.51 µM (active)
same,Potency,[14],794 nM (active) and 316 nM (active)
same,Potency,[3],inactive
same,outcome,[4],inactive
same,Potency,[5],inactive
same,outcome,[6],inactive
O=c1[nH]cnc2[nH]ncc12,outcome,[7],inactive
same,outcome,[8],inactive
same,outcome,[9],inactive
same,outcome,[10],inactive
same,outcome,[11],inactive
same,outcome,[1],inactive
same,Potency,[12],inactive
same,Potency,[2],inactive
same,Potency,[13],inactive
same,Potency,[14],inactive
same,Potency,[3],inactive
same,outcome,[4],inactive
same,Potency,[15],inactive
same,Potency,[5],inactive
same,outcome,[6],inactive
Nc1ccc(S(=O)(=O)Nc2ccnn2-c2ccccc2)cc1,outcome,[1],inactive
same,outcome,[16],inactive
same,Potency,[17],7.08 µM (active)
same,Potency,[14],inactive
same,Potency,[3],inactive
same,Potency,[5],inactive
same,outcome,[6],inactive
CCCCNc1cc(C(=O)O)cc(S(N)(=O)=O)c1Oc1ccccc1,outcome,[1],inactive
same,Potency,[17],inactive
same,Potency,[3],inactive
same,outcome,[4],inactive
same,Potency,[5],inactive
same,Potency,[18],inactive
same,outcome,[6],inactive
N[C@@H]1CONC1=O,outcome,[1],inactive
same,Potency,[12],inactive
same,outcome,[16],inactive
same,outcome,[4],inactive
same,outcome,[6],inactive
CCOC(=O)N1CCC(=C2c3ccc(Cl)cc3CCc3cccnc32)CC1,outcome,[1],inactive
same,Potency,[17],inactive
same,Potency,[3],inactive
same,Potency,[19],15.8 µM (active)
same,Potency,[5],inactive
same,outcome,[6],inactive
Clc1cccc(Cl)c1NC1=NCCN1,outcome,[1],inactive
same,Potency,[12],7.94 µM (active)
same,Potency,[14],5.01 µM (active)
same,outcome,[4],inactive
same,outcome,[6],inactive
NC(N)=NC(=O)c1nc(Cl)c(N)nc1N,outcome,[7],inactive
same,outcome,[8],inactive
same,outcome,[9],inactive
same,outcome,[10],inactive
same,outcome,[11],inactive
same,outcome,[1],inactive
same,Potency,[2],inactive
same,Potency,[17],inactive
same,Potency,[3],inactive
same,outcome,[4],inactive
same,Potency,[5],inactive
same,outcome,[6],inactive

# From PubChem BioAssay (NCATS)
